Screening results: PubChem BioAssay, National Center for Advancing Translational Sciences (NCATS)
The list is not random: actives were taken first. Their share in the collection is about 4.6%.
TRHR PAM = qHTS for Small Molecule Agonists and Allosteric Enhancers of Human TRH Receptor: Primary Screen for Enhancers; Thyrotropin-releasing hormone receptor (Homo sapiens), P34981; TRHR cells, fluo-8 calcium fluorescence, EC20 TRH enhancement; enhancement, % at 2 µM; 360,000 compounds, 0.66% hits; AID 493056, 2011; in the data active = enhancement above about 30%; also: 0% is about no effect
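Enhancer read-out: after compound pinning and an initial kinetic agonist-mode read, an EC20 of TRH (10 nM final) was injected and fluo-8 calcium signal (Ex 480/Em 530) followed at 1 s/cycle for 100 cycles in TRHR-expressing cells.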
D1 agonist = Allosteric Agonists of the Human D1 Dopamine Receptor: qHTS; 360,000 compounds, 1% hits; activation, % at 2 µM; HEK293 T-REx D1 cells, calcium flux, agonist mode; AID 504660, 2011; also: 0% is about no effect
Target sequence (P21728 whole entry, looked up): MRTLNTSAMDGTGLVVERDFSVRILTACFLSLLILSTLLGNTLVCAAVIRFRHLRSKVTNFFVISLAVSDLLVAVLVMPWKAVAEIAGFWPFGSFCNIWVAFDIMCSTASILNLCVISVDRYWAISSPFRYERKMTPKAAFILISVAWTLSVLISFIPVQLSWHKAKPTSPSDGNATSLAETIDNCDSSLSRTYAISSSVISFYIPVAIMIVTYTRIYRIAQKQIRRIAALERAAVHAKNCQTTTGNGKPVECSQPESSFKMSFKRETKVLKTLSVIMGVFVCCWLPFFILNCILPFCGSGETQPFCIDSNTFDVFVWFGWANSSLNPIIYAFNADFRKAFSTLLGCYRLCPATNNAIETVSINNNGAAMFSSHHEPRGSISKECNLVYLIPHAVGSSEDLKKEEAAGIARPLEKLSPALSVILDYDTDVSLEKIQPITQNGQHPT
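Agonism was scored from calcium flux recorded over 180 s (1 read/s) after pintool compound addition, following a 10-cycle baseline. Cells were inducible force-coupled HEK293 TREx D1, plated overnight at 30 C and loaded with no-wash calcium dye.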
D1 antag = Antagonist of Human D 1 Dopamine Receptor: qHTS. D(1A) dopamine receptor (Homo sapiens), P21728. HEK293 TREx D1 cells, calcium flux, dopamine EC80; hits give low values. 360,000 compounds, 3.2% hits. AID 504652, 2011. activity change, negative = inhibition, % at 10 µM; in the data active = activity change below about -30%; also: % is scaled to controls: 0 for no effect and ±100 for the full control effect
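Calcium flux readout: force-coupled, inducible Hek293 Trex D1 line, cells induced overnight at 30 C with tetracycline, dye-loaded 30–90 min at RT. Antagonism scored against EC80 dopamine challenge given 180 s after compound.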
TRHR agonist = qHTS for Small Molecule Agonists and Allosteric Enhancers of Human TRH Receptor: Primary Screen for Agonists; 360,000 compounds, 0.18% hits; activation, % at 2 µM; TRHR cells, calcium flux fluo-8, FDSS agonist mode; also: 0% is about no effect
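TRHR-expressing cells, plated overnight in medium with 10% serum, were loaded with fluo-8 calcium dye at room temperature. After a 10 s baseline, library compound was pin-added and calcium release was recorded kinetically (ex 480/em 530) as agonist response.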
D1 PAM = Potentiators of Human D1 Dopamine Receptor: qHTS. D(1A) dopamine receptor (Homo sapiens), P21728. AID 504651, 2011. potentiation, % at 10 µM. 360,000 compounds, 0.036% hits. HEK293 TREx D1 cells, calcium flux, dopamine EC20 potentiation; in the data active = potentiation above about 30%; also: 0% is about no effect
The depositor's hits bear a star; . = no result shown. Rule as the data show it, unless noted: active = activation above about 30%; inactive = the rest.

SMILES	TRHR PAM	D1 agonist	D1 antag	TRHR agonist	D1 PAM
Cc1ccc(C)c(N2CCN(S(=O)(=O)c3ccc4c(c3)CCN4C(=O)CCC(=O)O)CC2)c1	8.4	0.5	-34.2*	0.5	.
C/C(=N/NS(=O)(=O)c1cccc([N+](=O)[O-])c1)c1ccc2c(c1)OCO2	-4.4	8.4	-26.6	0.5	5.2
CC(C)Oc1ccc(CNC(=O)c2ccc3nc(Cc4ccccc4)oc3c2)cc1	0.8	33.3*	-1.0	1.0	-1.2
C/C(=N\NC(=O)c1cc2ccccc2cc1O)c1ccc(C)o1	2.5	4.4	-6.8	1.4	1.3
COc1ccc(NC(=O)Cn2c(SCc3ccc(C)cc3)nc3cccnc32)c(OC)c1	-26.8	11.3	-26.9	-0.2	-3.2
Clc1ccc2nc(C3CCN(Cc4ccccc4)CC3)[nH]c2c1	0.9	3.5	-14.3	1.3	-9.5
CCc1ccc(S(=O)(=O)c2nnn3c2nc(NCCc2ccccc2)c2sccc23)cc1	8.8	3.9	-26.8	0.4	3.8
Cc1ccc(S(=O)(=O)c2c(Nc3cc(C)ccc3C)sc(C(=O)c3ccc4c(c3)OCO4)c2N)cc1	23.6	83.9*	8.4	-1.3	8.3
O=C(COC(=O)c1ccc(O)cc1O)c1ccc2c(c1)OCO2	-9.8	0.8	-15.1	0.4	2.4
Cc1ccc(S(=O)(=O)NCCC(=O)OCC(=O)Nc2cccc(Cl)c2)cc1	-5.5	7.3	-42.3*	-0.2	-4.6
NC(=O)c1ccc(SCC(=O)OCC(=O)N2CCCC2=O)c([N+](=O)[O-])c1	-0.2	0.6	-43.2*	0.0	-1.4
CSc1ccc(CCNC(=O)C2CCN(c3ncnc4c3nc3n4CCCCC3)CC2)cc1	1.2	1.7	-14.3	-0.7	-2.0
O=C(NCCCN1CCN(c2ccccc2F)CC1)Nc1ccc(F)cc1	2.6	4.1	-78.7*	-0.3	-11.3
Cc1cc(C)nc(/N=C(\N)Nc2ccc(-c3ccccc3)cc2)n1	-8.8	33.6*	0.2	5.3	-2.0
O=C(COC(=O)c1c2c(nc3ccccc13)/C(=C/c1ccco1)CC2)NC1CCCC1	3.9	1.5	-49.0*	0.1	-7.9
COc1cccc(CNC(=O)c2oc3ccc4c(c3c2C)C(=O)CC(C)(C)O4)c1OC	13.3	2.3	-11.7	0.0	0.2
CCOC(=O)CSC1=N/C(=C\c2cccnc2)C(=O)N1c1ccc(OC)cc1	2.1	0.9	-7.3	1.6	-15.1
CCCCN(CCCNC(=O)CN1N=C(c2ccc(C)cc2)CCC1=O)c1ccccc1	-2.1	1.0	-0.7	-0.9	-0.1
CC(=O)Nc1ccc(NC(=O)C(C)OC(=O)c2cccs2)cc1 (stereo unspecified)	-1.3	0.5	-37.4*	0.2	-13.1
CCOC(=O)C1CCCN(S(=O)(=O)c2cc(-c3onc(C)c3C)ccc2OC)C1 (stereo unspecified)	2.6	2.5	9.5	-0.3	-3.9
COc1ccccc1NS(=O)(=O)c1cccc(C(=O)NN=C2CCCCCC2)c1	15.7	0.8	-3.2	0.0	-2.5
C=CC[n+]1c(-c2ccc(C)cc2)csc1Nc1ccc(NC(C)=O)cc1	-0.7	4.7	-46.9*	-0.1	-14.5
Cc1cc(Cl)cc(Cl)c1OCCN1CCCC1	7.5	3.2	-31.0*	0.3	-0.2
Brc1ccc(C2=CC(c3cccs3)n3ncnc3N2)cc1 (stereo unspecified)	3.4	59.7*	8.1	66.3*	1.1
CCc1noc(N)c1C(=O)Nc1ccc(Cl)cc1	2.5	-0.9	-1.1	0.0	-5.2
Fc1cc(Br)ccc1Nc1c2c(nc3nc(-c4cccs4)nn13)CCCC2	2.7	6.5	9.9	-0.6	6.3
Cc1ccc(S(=O)(=O)NCC(=O)OCCOc2cccc(Cl)c2)cc1	4.1	4.0	-4.7	0.7	39.9*
O=C(NCCS(=O)(=O)N1CCN(c2ccccc2F)CC1)c1ccccc1C(F)(F)F	-3.1	8.0	2.0	-0.6	-1.2
Cc1nc2ccc([N+](=O)[O-])cc2c(=O)n1Cc1cccc(F)c1	-17.8	3.9	1.9	-0.8	-5.8
